S1P2 ag: activates the human S1P2 receptor | O95136 | S1P2-expressing cell line, agonist reporter read-out | activation, % at 4.5 µM | actives 0.46% (n = 97,000) | AID 729; in the data active means activation above about 16%;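 further: 0% = vehicle low control and 100% = maximal reference agonist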
Target sequence (O95136 whole entry, looked up): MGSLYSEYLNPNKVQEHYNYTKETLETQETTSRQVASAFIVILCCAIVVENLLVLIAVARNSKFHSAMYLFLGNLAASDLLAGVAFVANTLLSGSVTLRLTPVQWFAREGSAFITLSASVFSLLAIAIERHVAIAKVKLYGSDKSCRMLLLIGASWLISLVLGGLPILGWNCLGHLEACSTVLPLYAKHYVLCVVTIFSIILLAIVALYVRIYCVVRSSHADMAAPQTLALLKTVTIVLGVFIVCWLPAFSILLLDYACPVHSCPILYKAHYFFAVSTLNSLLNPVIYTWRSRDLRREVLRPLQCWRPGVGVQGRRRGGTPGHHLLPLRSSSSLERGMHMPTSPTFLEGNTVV
GALR2 ag: activates the human galanin receptor 2; GALR2-expressing cells, agonist activation read-out; actives 0.48% (n = 140,000); O43603; activation, % (test concentration not listed); in the data active means activation above about 5%, passing the limit was not always enough;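 further: 0% = vehicle buffer wells and 100% = reference agonist at full effect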
Smad3 inh: inhibitors of human Smad3 transcription factor binding | TR-FRET Smad3/Dy647-FoxH1 peptide binding, europium anti-His | P84022 | inhibition, % at 25 µM | actives 0.29% (n = 88,000);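 active means compounds that reduce the energy-transfer binding signal between the protein and its labelled peptide by more than half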;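 further: 0% = Smad3 plus labelled peptide maximal FRET and 100% = peptide-only background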
Calb biofilm kill: kills Candida albicans biofilms; AID 834; actives 0.14% (n = 85,000); inhibition, % at 6 µM; C. albicans biofilm + clotrimazole, Alamar Blue;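 active means inhibition above 20%; inactive means inhibition below 20%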;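 further: preformed 24 hr biofilms exposed to compound for 48 hr; 0% = biofilm without compound and 100% = blank killed by clotrimazole plus chlorhexidine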
S1P2 blocker: blocks the human S1P2 receptor; cell-based S1P2 antagonist assay, inhibition at 5 uM; inhibition, % at 5 µM; actives 0.21% (n = 97,000); AID 736; in the data active means inhibition above about 45%;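 further: CRE beta-lactamase reporter cells expressing human S1P2 stimulated with S1P; 0% = agonist at EC80 alone and 100% = agonist plus reference antagonist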
GALR2 antag: GALR2 (human) receptor antagonism; O43603; GALR2-expressing cells, antagonist mode; inhibition, % at 4 µM; actives 0.39% (n = 140,000); in the data active means inhibition above about 27%;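 further: cells stimulated with galanin 1-16 at roughly its EC80; 0% = agonist challenge control and 100% = basal control without agonist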
Starred values were filed as active, the others as inactive; · = not tested or not shown; [ ] = remark or other dose. Hits are enriched below; roughly 1.3% of the tested compounds scored in any of these assays.

SMILES	S1P2 ag	GALR2 ag	Smad3 inh	Calb biofilm kill	S1P2 blocker	GALR2 antag
C/C(=N\NC(=O)c1ccncc1)c1ccccc1Cl	·	·	-6.9	·	·	·
Cc1cc(=O)oc2cc3c(cc12)OCCN3	45.8*	10.2*	0.8	9.5	-38.7	-4.6
CCOC(=O)C1=C(C)NC(SCC(=O)Nc2nc(C)cs2)=C(C#N)C1c1cccs1 (configuration not stated)	19.8*	21.8*	-3.0	8.0	-21.0	-8.8
Nc1nnc(-c2cc3ccccc3oc2=O)s1	-7.8	-3.2	13.1	4.5	7.3	17.2
[O-][N+]1=c2ccc(Nc3ccccc3)cc2=NC12CCCCC2	-10.7	-2.8	19.5	7.3	47.7*	11.9
O=C(Nc1ccc(Cc2ccncc2)cc1)C1CCC(N2C(=O)C3CC=CCC3C2=O)CC1 (configuration not stated)	-1.4	-1.0	56.4*	4.9	-0.3	-2.9
C=CCOC(=O)C1=C(C)NC(SCC(N)=O)=C(C#N)C1c1cccs1 (configuration not stated)	·	-0.8	·	·	·	-3.3
NC(N)=N/N=C(\c1ccccc1)c1ccc(O)cc1O	·	·	-2.8	·	·	·
CC(=O)c1c(C)[nH]c(C(=O)OCc2ccccc2)c1C	·	-0.7	·	·	·	3.7
CCOC(=O)C1=C(O)/C(=C/c2cc(OC)c(O)c(OC)c2)SC1=Nc1ccc(OC)cc1	·	7.3*	·	·	·	5.9
O=C(Nc1ccc2nc(-c3cccnc3)[nH]c2c1)C1CCCCC1	1.1	-0.7	-3.0	0.3	-11.5	12.3
CC(C)C1N=C2c3ccccc3N=C(SCc3cc(=O)n4cc(Cl)ccc4n3)N2C1=O (configuration not stated)	24.6*	0.0	8.3	3.2	-33.9	-9.2
COc1ccc(-c2cc(C(=O)Nc3c(Cl)cc(Cl)cc3Cl)c3ccccc3n2)cc1OC	·	4.9*	·	·	·	-0.1
COc1cc(C2NC(=S)NC(O)(C(F)(F)F)C2C(=O)c2cccs2)cc(OC)c1O (configuration not stated)	·	0.9	·	·	·	10.1
COc1cc(/C=N/Nc2nc(Nc3ccc(C)cc3)nc(-n3nc(C)cc3C)n2)cc(OC)c1OC	-0.8	6.5	·	·	47.2*	6.5
COc1ccc(OC)c(S(=O)(=O)N2CCN(C)CC2)c1	·	-1.1	-20.5	-4.3	·	10.0
O=C(O)c1c[nH]c2c(ccc3[nH]cc(C(=O)O)c(=O)c32)c1=O	·	·	92.7*	·	·	·
N#CC(c1cccc(Cl)c1)c1ccc2c(C(F)(F)F)cc(C(F)(F)F)nc2n1 (configuration not stated)	-5.3	-1.9	6.8	7.1	88.0*	15.1
COCCNC(=O)c1c(N)n(CCC2=CCCCC2)c2nc3ccccc3nc12	25.7*	18.8*	·	·	-50.6	-13.6
CSC(=NCc1cccnc1)NS(=O)(=O)c1cccs1	-3.9	-0.5	9.7	8.7	-9.5	8.9
COc1ccc(/C=C/C(=O)Nc2ccc(OC)nc2)cc1	·	-0.7	·	·	·	8.3
Cc1cc(C(=O)CN2C(=O)CCC2=O)c(C)n1Cc1ccccc1	150.3*	-0.5	7.3	3.7	-40.7	-10.7
O=c1[nH][nH]c(-c2ccccc2)c1C=Nc1cccc(Cl)c1	-1.7	-1.6	·	·	24.9	0.4
COc1ccccc1-c1c(C#N)c(N)nc2c1CCc1ccccc1-2	·	5.7*	·	·	·	11.7
COc1cccc(C2CC3(CC(C)(C)NC(=S)N3)Oc3cc(O)ccc32)c1 (configuration not stated)	·	0.3	·	·	·	1.3
SMILES	S1P2 ag	GALR2 ag	Smad3 inh	Calb biofilm kill	S1P2 blocker	GALR2 antag
C[C@H](CCC(=O)O)[C@H]1CC[C@H]2[C@@H]3[C@@H](O)C[C@H]4C[C@@H](O)CC[C@]4(C)[C@H]3C[C@@H](O)[C@]12C	·	·	12.2	·	·	·
CCN(CC)c1ccc(NC(=O)Nc2ccccc2C(F)(F)F)cc1	61.5*	-2.7	·	·	-5.7	10.5
COc1cccc(C2=CC(c3ccc(N(C)C)cc3)n3ncnc3N2)c1 (configuration not stated)	-1.2	0.6	12.4	1.3	-7.6	8.1
CCOC(=O)C1CCCN(c2c(Nc3cccc(C)c3)c(=O)c2=O)C1 (configuration not stated)	-0.6	5.5	2.8	17.1	5.4	-2.5
NC(Cc1ccc(Oc2ccc(O)cc2)cc1)C(=O)O (configuration not stated)	·	-1.1	7.2	4.5	·	13.5
Clc1ccc2nc(NC3=NCN(CCN4CCOCC4)CN3)nc(-c3ccccc3)c2c1	·	·	2.4	6.7	·	·
O=C(O)c1ccc(C(=O)Nc2cccc3ccccc23)c(C(=O)O)c1	·	·	17.3	·	·	·
O=C(NCCc1ccccn1)C(F)(F)C(F)(F)C(F)(F)C(F)(F)C(F)(F)C(F)(F)C(F)(F)C(F)F	·	-1.2	·	·	·	16.4
O=C(NCC1c2ccccc2CCN1C(=O)CN1CCOCC1)C1CCCCC1 (configuration not stated)	1.4	-1.1	63.2*[fluorescence artefact?]	8.8	9.1	3.1
O=C(Cn1cnc2c(nnn2Cc2ccc(F)cc2)c1=O)N1CCCc2ccccc21	-8.9	-2.3	3.0	8.1	-1.1	9.2
O=C(Nc1c(-c2ccccc2)nc2sccn12)c1ccccc1	·	-0.3	51.3*	4.4	·	8.6
CN(C)CC(C(=O)c1ccccc1)c1ccccc1 (configuration not stated)	·	-0.6	6.6	-2.3	·	41.9*
COc1cc2c(cc1OC)C1=C(C#N)CC/C(=N\S(=O)(=O)c3cccc(Cl)c3)N1CC2	48.7*	0.2	2.8	3.5	-41.1	5.4
O=C1CCC(=O)N1OCCOc1ccc2c(c1)CCC2	-0.1	-2.1	0.9	-2.5	18.0	-5.4
O=C(COc1ccc(Br)cc1CNCCCN1CCOCC1)Nc1ccccc1	·	0.0	·	·	·	-5.0
COCCCn1c(SCc2nc3ccccc3c(=O)[nH]2)nc2ccccc2c1=O	23.1*	0.8	5.2	3.0	-31.5	-2.4
Cc1[nH]nc2c1C(c1cc(Br)cs1)C(C#N)=C(N)O2 (configuration not stated)	·	-1.5	·	·	·	2.9
Cc1ccc(CCNC(=O)c2ccc(CS(=O)(=O)Cc3ccccc3F)o2)cc1	-4.5	0.3	7.3	-4.6	15.0	-14.3
COc1ccccc1N1CSC2=C(C#N)C(c3ccc(SC)cc3)CC(=O)N2C1 (configuration not stated)	-1.0	-0.6	7.2	-3.7	6.4	-1.8
Cc1cc(C)c(S(C)(=O)=O)c(Sc2ccc(Cl)cc2)n1	-5.7	-3.6	·	·	7.3	-0.4
CC1=C(C(=O)OC(C)(C)C)C(c2cccs2)NC(=O)N1 (configuration not stated)	·	-0.6	·	·	·	1.6
Cc1cc(NCCOCCO)n2ncc(-c3ccc(Cl)cc3)c2n1	17.6*	-1.0	8.7	10.6	-41.7	-6.7
COc1ccc2cc(S(=O)(=O)NCCCN3CCOCC3)ccc2c1	56.8*	-2.0	·	·	-3.0	4.6
CC1(C)Cc2c(c(N3CCOCC3)nc3sc4c(NCc5ccco5)nnnc4c23)CS1	2.7	-0.6	1.4	24.1*	-47.5	-13.5
